According to ChEMBL document CHEMBL3988442, “University of Dundee, Small-Polar-MMV Screening Library” (2021):
For some of these results: Entries with a potency or affinity are not part of this list.

Experiments:
Parameters in all cases: scale not given: direction of the effect not stated beside the values
[1] = biological target: Protein translocase subunit SecA (Escherichia coli (strain K12)) (UniProt P10408); experiment: Assay to Identify E. coli SecA ATPase Inhibitors; assay type: functional; settings: 30 µM
Protein translocase subunit SecA (Escherichia coli (strain K12)), sequence (P10408 whole entry): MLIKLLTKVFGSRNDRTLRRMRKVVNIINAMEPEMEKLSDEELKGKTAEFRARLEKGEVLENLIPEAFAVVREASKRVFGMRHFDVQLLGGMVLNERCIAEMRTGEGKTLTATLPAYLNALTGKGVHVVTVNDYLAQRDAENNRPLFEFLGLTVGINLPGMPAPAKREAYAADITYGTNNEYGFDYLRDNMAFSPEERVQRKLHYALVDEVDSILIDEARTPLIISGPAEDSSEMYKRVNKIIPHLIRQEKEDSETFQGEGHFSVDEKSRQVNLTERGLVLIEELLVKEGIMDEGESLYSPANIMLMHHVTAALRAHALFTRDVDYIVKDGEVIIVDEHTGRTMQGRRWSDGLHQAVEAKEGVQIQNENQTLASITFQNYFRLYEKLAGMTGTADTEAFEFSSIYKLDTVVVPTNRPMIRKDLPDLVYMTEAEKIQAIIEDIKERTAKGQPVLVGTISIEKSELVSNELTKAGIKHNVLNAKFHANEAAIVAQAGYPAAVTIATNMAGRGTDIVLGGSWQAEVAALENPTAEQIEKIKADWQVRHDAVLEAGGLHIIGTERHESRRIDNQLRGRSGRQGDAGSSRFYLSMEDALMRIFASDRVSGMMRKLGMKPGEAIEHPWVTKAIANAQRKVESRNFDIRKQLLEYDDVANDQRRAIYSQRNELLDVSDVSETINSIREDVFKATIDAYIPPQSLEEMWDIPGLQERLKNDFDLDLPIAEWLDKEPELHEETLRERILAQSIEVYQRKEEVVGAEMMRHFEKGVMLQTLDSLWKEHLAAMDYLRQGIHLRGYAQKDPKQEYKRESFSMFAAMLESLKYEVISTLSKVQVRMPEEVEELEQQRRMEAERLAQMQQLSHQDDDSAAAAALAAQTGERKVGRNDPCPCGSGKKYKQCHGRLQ

[2] = biological target: T1, Ubiquitin-activating enzyme e1, putative (Leishmania donovani (strain BPK282A1)) (UniProt E9BSI1); experiment: Leishmania donovani Ubiquitin Activating Enzyme (LdE1); assay type: functional; settings: 30 µM
T1 sequence (whole entry): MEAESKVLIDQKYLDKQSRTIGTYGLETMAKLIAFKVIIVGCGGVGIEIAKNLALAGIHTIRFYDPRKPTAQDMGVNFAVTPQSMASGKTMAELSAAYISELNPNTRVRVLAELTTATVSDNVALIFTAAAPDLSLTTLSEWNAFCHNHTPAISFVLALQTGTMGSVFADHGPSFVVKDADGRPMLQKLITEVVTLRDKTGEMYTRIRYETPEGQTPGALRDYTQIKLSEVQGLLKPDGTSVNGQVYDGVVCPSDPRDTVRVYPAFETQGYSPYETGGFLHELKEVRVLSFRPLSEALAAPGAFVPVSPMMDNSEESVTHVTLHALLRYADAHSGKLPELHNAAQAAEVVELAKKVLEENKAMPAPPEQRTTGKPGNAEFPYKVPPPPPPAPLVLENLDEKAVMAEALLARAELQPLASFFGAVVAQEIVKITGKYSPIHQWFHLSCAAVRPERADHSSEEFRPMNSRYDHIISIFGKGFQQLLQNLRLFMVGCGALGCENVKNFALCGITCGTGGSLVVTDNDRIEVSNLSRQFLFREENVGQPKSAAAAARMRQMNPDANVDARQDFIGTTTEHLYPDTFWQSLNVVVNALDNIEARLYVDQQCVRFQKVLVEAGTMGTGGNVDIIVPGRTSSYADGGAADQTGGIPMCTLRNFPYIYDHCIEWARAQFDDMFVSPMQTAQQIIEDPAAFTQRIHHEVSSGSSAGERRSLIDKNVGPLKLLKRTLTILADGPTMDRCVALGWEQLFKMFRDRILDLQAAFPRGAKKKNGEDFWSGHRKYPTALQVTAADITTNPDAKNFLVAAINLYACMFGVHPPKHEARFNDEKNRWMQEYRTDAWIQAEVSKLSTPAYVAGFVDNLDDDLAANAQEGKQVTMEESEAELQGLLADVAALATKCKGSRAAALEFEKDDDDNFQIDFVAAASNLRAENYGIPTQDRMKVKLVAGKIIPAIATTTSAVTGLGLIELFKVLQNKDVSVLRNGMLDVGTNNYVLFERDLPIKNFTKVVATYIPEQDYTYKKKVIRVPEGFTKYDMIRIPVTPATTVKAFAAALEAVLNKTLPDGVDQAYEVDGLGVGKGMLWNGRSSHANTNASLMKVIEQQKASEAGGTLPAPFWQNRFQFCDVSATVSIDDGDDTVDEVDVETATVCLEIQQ

[3] = biological target: AMP-activated protein kinase, AMPK (Homo sapiens) (UniProt P54646+O43741+P54619+Q9UGJ0+Q9Y478+Q13131+Q9UGI9); experiment: AMP-dependent Kinase enzyme assay. An in vitro enzyme assay that detects ADP turnover that is directly proportional to AMPK activity. This uses naive AMPK that is activated during the assay with MK-8722; assay type: functional; settings: 30 µM
[4] = biological target: Sialic acid-binding Ig-like lectin 9 (Homo sapiens) (UniProt Q9Y336); experiment: Hs-Siglec9 ALPHAscreen SOP 20170721; settings: 10 µM
Sialic acid-binding Ig-like lectin 9 (Homo sapiens), sequence (Q9Y336 whole entry): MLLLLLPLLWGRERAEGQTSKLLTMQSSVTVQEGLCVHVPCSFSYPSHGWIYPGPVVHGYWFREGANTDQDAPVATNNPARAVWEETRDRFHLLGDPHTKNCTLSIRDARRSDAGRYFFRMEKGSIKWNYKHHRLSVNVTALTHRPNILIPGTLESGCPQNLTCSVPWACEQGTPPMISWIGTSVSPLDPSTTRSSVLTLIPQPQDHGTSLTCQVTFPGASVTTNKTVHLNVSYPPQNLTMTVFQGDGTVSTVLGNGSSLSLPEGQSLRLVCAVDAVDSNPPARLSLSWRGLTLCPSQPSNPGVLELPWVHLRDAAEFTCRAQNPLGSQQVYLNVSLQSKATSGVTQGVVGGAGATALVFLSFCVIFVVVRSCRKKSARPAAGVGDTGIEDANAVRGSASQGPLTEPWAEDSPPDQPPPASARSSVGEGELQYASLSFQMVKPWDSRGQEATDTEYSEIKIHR

[5] = system: Trypanosoma cruzi; experiment: Trypanosoma cruzi phosphomannomutase and mannose-1-phosphate guanylyltransferase assay; assay type: functional; settings: 10 µM
[6] = biological target: T2, Arginase-2, mitochondrial (Homo sapiens) (UniProt P78540); experiment: in vitro enzyme assay to detect the production of urea directly proportional to the activity of Arginase II; assay type: functional; settings: 33.3 µM; also: in the data most compounds retested in dose-response had high values
T2 sequence (whole entry): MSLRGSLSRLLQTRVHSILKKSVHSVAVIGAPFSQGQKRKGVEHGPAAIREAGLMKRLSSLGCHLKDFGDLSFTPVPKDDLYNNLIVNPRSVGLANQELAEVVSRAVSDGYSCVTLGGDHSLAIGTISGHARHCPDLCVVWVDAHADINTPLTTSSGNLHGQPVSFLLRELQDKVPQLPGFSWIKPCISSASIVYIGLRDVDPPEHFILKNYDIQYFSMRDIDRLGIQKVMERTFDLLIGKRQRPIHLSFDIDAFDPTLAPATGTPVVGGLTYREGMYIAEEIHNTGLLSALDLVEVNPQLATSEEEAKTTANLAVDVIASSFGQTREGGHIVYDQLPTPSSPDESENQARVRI

[7] = biological target: T3, Proteasome subunit beta (Trypanosoma cruzi) (UniProt O96673); experiment: Trypanosoma cruzi proteasome chymotrypsin-like activity (TcProtChymo) assay.; also: in the data most compounds retested in dose-response had high values; assay type: functional; settings: 9.37 µM
T3 sequence (whole entry): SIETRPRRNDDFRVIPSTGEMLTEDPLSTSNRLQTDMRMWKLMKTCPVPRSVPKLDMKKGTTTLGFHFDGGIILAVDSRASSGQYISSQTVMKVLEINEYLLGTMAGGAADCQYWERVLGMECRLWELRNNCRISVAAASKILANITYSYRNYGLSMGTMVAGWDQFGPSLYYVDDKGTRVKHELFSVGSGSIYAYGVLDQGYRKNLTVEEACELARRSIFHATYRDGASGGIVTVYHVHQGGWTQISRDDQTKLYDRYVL

[8] = species: Homo sapiens; experiment: To identify inhibition of the IFN signalling (Jak-Stat) pathway via expression of an eGFP reporter gene under the control of an IFN-stimulated response element (ISRE) containing MxA promoter.; assay type: functional; settings: 30 µM
[9] = biological target: T4, Tyrosyl-tRNA synthetase, putative (Trypanosoma cruzi (strain CL Brener)) (UniProt Q4DSP6); experiment: Trypanosoma cruzi tyrosyl tRNA synthetase (TcYRS) _High Tyrosine SOP; assay type: functional; settings: 30 µM; also: in the data most compounds retested in dose-response had high values
T4 sequence (whole entry): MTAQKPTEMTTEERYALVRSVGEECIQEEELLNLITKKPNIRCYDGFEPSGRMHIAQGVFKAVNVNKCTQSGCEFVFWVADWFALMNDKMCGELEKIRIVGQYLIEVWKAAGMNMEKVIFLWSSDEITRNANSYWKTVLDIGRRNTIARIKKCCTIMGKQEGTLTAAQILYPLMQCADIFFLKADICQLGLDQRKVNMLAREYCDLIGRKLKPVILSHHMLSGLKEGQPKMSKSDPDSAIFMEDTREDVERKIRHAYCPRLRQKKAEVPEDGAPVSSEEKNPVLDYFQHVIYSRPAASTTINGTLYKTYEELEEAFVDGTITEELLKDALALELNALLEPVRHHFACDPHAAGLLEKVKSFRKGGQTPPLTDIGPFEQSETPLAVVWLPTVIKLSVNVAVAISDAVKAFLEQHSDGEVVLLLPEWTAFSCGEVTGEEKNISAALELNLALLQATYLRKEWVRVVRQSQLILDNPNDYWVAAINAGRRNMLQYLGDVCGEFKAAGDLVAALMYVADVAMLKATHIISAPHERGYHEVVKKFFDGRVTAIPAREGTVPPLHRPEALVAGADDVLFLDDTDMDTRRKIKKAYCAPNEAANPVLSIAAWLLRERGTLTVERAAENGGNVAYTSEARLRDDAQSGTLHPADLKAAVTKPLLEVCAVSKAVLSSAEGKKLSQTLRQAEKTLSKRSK

[10] = biological target: T4, Tyrosyl-tRNA synthetase, putative (Trypanosoma cruzi (strain CL Brener)); experiment: Trypanosoma cruzi tyrosyl tRNA synthetase (TcYRS) SOP; assay type: functional; settings: 30 µM
[11] = biological target: Chromo domain-containing protein 1 (Saccharomyces cerevisiae (strain ATCC 204508 / S288c) (Baker's yeast)) (UniProt P32657); experiment: ScCHD-1 Enzyme Inhibition Assay; assay type: functional; settings: 30 µM; also: in the data most compounds retested in dose-response had high values
Chromo domain-containing protein 1 (Saccharomyces cerevisiae (strain ATCC 204508 / S288c) (Baker's yeast)), sequence (P32657 whole entry, the tested form may be a part): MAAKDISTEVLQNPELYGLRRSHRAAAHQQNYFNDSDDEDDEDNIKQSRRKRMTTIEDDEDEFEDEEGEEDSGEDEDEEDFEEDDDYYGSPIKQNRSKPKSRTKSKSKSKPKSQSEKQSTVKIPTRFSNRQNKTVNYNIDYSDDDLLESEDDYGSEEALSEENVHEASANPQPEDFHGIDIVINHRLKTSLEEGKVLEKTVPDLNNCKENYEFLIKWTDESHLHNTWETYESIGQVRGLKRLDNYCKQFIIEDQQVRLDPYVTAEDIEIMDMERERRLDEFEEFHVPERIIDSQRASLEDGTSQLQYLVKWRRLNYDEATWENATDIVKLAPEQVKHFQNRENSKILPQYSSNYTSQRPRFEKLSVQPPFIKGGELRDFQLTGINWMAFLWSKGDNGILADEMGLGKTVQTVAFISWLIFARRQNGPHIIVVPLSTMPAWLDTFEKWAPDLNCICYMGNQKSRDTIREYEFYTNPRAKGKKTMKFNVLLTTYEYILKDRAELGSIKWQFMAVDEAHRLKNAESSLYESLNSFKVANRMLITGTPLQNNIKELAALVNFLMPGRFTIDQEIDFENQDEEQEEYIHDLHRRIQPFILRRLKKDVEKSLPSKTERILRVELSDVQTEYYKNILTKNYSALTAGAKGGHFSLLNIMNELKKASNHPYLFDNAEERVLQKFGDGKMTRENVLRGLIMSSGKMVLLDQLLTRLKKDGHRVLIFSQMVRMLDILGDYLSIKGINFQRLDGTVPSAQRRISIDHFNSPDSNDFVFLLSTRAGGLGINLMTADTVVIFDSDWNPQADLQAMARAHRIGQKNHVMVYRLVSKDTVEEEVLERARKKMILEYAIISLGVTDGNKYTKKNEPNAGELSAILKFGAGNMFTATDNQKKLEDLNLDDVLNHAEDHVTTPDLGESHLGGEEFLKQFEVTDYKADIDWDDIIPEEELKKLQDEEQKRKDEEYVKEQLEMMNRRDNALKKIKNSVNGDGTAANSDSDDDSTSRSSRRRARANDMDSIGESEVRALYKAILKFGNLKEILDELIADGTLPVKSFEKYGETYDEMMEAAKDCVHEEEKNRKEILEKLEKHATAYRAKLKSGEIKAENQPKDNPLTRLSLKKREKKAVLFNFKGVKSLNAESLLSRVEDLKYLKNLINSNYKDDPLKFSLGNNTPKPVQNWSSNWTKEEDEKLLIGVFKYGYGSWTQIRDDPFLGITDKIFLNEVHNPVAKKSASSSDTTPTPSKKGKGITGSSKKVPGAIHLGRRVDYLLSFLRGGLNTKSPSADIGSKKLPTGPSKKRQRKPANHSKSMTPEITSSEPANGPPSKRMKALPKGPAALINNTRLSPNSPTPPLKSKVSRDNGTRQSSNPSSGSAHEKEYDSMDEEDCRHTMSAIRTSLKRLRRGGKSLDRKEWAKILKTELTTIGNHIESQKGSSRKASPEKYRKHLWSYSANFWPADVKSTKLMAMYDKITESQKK

| SMILES | Percent Effect [1] [%] | Percent Effect [2] [%] | Percent Effect [3] [%] | Percent Effect [4] [%] | Percent Effect [5] [%] | Percent Effect [6] [%] | Percent Effect [7] [%] | Percent Effect [8] [%] | Percent Effect [9] [%] | Percent Effect [10] [%] | Percent Effect [11] [%] |
| --- | --- | --- | --- | --- | --- | --- | --- | --- | --- | --- | --- |
| O=C(NCCc1ccccn1)NC1CCN(c2ncccn2)CC1 | -2.63 | 16.4 | 1.28 | 3.94 | -1.59 | 2 | 12.9 | -1.99 | 9.38 | 23.5 | -4.07 |
| Cc1nonc1CN(C)CC1(O)CCCN(CCC2CCCCC2)C1=O (stereo not given) | 2.32 | 8 | -14.2 | -0.787 | 1.66 | 12.5 | 16.4 | 35.9 | 10.4 | 18.5 | -1.61 |
| O=C(Nc1cccnc1)[C@H]1C[C@@H]2CCN(c3nncs3)C[C@H]2O1 | -0.711 | 5.41 | -5.74 | -1.47 | 2.54 | -2.08 | 10.4 | 4.24 | 10.9 | 13.4 | -4.77 |
| O=C(c1nc(-c2ccc3cc[nH]c3c2)no1)N1CCCC1 | -4.98 | -12 | 2.17 | 2.62 | 5.11 | -3.7 | 11.7 | -6.53 | 0 | -2.56 | -3.18 |
| COc1c(CNCC(O)c2cccc(F)c2)c(C(C)C)nn1C (stereo not given) | 2.75 | 10.4 | -6.14 | -13.3 | -4.6 | -0.21 | 18.7 | 5.92 | 9.52 | 14.1 | -15.9 |
| O=C(CN1CCOC(Cn2cccn2)C1)NCc1cccs1 (stereo not given) | 0.0678 | -2.7 | -5.7 | 11.3 | 1.58 | -0.924 | 1.98 | -5.12 | 0.99 | 3.66 | -4.1 |
| CC1=N[C@@]2(CC[C@@H]3CN(Cc4ccccc4F)C[C@@H]32)C(=O)N1CC1CC1 | -5 | 0 | 5.98 | -2.03 | -0.195 | -2.5 | 2.96 | 11.1 | 4.95 | 3.66 | 1.49 |
| O=C(c1cscn1)N1CCC2(CCN(Cc3cccs3)CC2)C1 | -5.71 | 8.11 | 6.09 | -2.27 | 0.489 | 2.23 | 19 | 9.36 | 1.08 | 15.4 | 0.482 |
| COc1cccc(CN2CCCC2c2c(C)nn(C)c2C)c1 (stereo not given) | -1.8 | -2.53 | -4.49 | 11.6 | 0.661 | 0.38 | -1.72 | -9.36 | 5.42 | -1.27 | -3.67 |
| CCN1CCN(C(=O)c2cc(C(=O)OC)nn2-c2ccccc2)CC1 | -1.39 | 18.4 | 3.57 | -5.6 | -5.26 | 11.5 | 15.2 | 20.6 | 7.35 | 7.32 | -8.31 |
| CC1CCN(S(=O)(=O)NCc2ccccc2Cn2cncn2)CC1 | -3.83 | 13.9 | 6.66 | 0.681 | -1.54 | 3.23 | 13.4 | 10.6 | 3.12 | 20.2 | -23.4 |
| CNc1cc2c(nn1)CCN(C(=O)c1cccc3c1OCO3)C2 | -5.03 | 5.2 | -9.97 | 7.76 | 3.75 | 2.49 | -5.07 | -5.98 | 4.85 | 7.32 | -2.55 |
| Cc1cnn(CC2CN(c3ncnc4ccccc34)CCO2)c1 (stereo not given) | -1.94 | -7.59 | 1.23 | 9.68 | 8.03 | -1.14 | 1.39 | 37.6 | 1.48 | 1.27 | -3.24 |
| O=C(NCCOc1ccc(F)c(F)c1)NCc1ccncc1 | -1.97 | 5.41 | 0.439 | -1.88 | -2.32 | -2.86 | 11.2 | 14.5 | -0.529 | 4.88 | -2.73 |
| CN(C)CCOCC1CN(CC2CCOCC2)Cc2nnn(C)c21 (stereo not given) | -5.87 | 10.8 | 1.42 | -2.51 | -5.96 | 1.24 | 8.67 | 17 | 5.38 | 11.1 | -4.9 |
| CCN(CC)C(CNS(=O)(=O)c1ccc(C(=O)NC)cc1)c1ccco1 (stereo not given) | -3.83 | 5.41 | 3.15 | -5.57 | -5.47 | -1.67 | 18.5 | 13.1 | 9.9 | 6.1 | 7.75 |
| CC(C)C1CN(C(=O)c2nccnc2N)CCS1 (stereo not given) | -2.86 | 10.4 | -7.56 | 11 | 3.83 | -92.4 | 6.32 | 14.5 | 3.23 | 8.64 | -9.31 |
| CC(C)Sc1ncccc1C(=O)NCc1ccc(CS(C)(=O)=O)cc1 | -4.04 | 13.9 | 0.323 | -3.32 | -1.74 | 4.09 | 18 | 18.1 | 4.17 | 5.06 | -15.6 |
| CN(C)Cc1nnc(C2CCN(c3nccc(N)n3)CC2)n1C1CC1 | -4.19 | 1.39 | -3.33 | -0.797 | 1.26 | 0.442 | 8.42 | -31.4 | 5.26 | 5.13 | -3.78 |
| Cc1cnn(CC2CCCN2Cc2nc3ccccc3nc2C)c1 (stereo not given) | -2.22 | 0 | 0.154 | 1.31 | 4.41 | 1.47 | 10.4 | 9.09 | 0 | 7.06 | -12.8 |
